Data reported in PubChem BioAssay (EPA / NIEHS).
Inconclusive results are not listed. The source made the active and inactive calls. Rule for the calls: active = hit-call score of the fitted dose curve at least 0.9, where 1 is the maximum; inconclusive = response in the unintended direction; inactive = score below 0.9.

What follows are compounds tested against Nuclear receptor subfamily 1 group I member 2 (Homo sapiens) (UniProt O75469) (assay: ATG_PXR_TRANS: Attagene TRANS-FACTORIAL HepG2 Assay for human Pregnane X Receptor (PXR) (AID 2283008)).
Protocol: ATG_TRANS is a cell-based, multiplexed-readout assay that uses HepG2, a human liver cell line, with measurements taken at 24 hours after chemical dosing in a 24-well plate.ATG_PXR_TRANS is one of 30 assay component(s) measured or calculated from the ATG_TRANS assay. It is designed to make measurements of mRNA induction, a form of inducible reporter, as detected with fluorescence intensity signals by Reverse transcription polymerase chain reaction (RT-PCR) and Capillary electrophoresis technology.Data from the assay component ATG_PXR_TRANS was analyzed into 1 assay endpoint. This assay endpoint, ATG_PXR_TRANS, was analyzed in the positive analysis fitting direction relative to DMSO as the negative control and baseline of activity. Using a type of inducible reporter, measures of mRNA for gain-of-signal activity can be used to understand the reporter gene at the transcription factor-level as they relate to the gene NR1I2. Furthermore, this assay endpoint can be referred to as a primary readout, because this assay has produced multiple assay endpoints where this one serves a reporter gene function. To generalize the intended target to other relatable targets, this assay endpoint is annotated to the nuclear receptor intended target family, where the subfamily is non-steroidal.
Human liver HepG2 cells are transiently transfected with multiple reporter transcription units (MRTUs) in 6-well plates using FuGene 6 reagent (Roche; 3 ml FuGene/1 mg DNA). The MRTU constructs are regulated by a cis-regulating element (promoter). […] A major difference between the CIS and TRANS system is that in CIS activities of endogenous TFs are measured, whereas the TRANS assay evaluates changes in activities of exogenous, chimeric NR-Gal4 proteins. […] At the end of 24 hour incubation, total RNA was isolated using TriZol reagent (Invitrogen). The isolated RNA is then reverse-transcribed using oligo(dT) primer and Mo-MLV reverse transcriptase (Invitrogen) with DNAse I (Ambion) treatment for 30 min. The one-tenth of the produced cDNA was amplified by PCR using Taq DNA polymerase (Invitrogen) and two reporter sequence-specific primers. The PCR products were fluorescently labeled by primer extension with 6-arboxyfluorescein (6-FAM) 5'-labeled reporter sequence-specific primer (2 min at 95 C, 20 s at 68 C and 10 min at 72 C) and these products were digested with 5U of HpaI (New England Biolabs) for 2h at 37 C. The fragments were purified using Qiaquick PCR columns (Qiagen), analyzed on an ABI 3130xL genetic analyzer (Applied Biosystems) with peak positions identified by using a set of X-rhodamine (ROX)-labeled MapMarker1000 molecular weight standards (BioVentures). The raw capillary electrophoresis data was processed using Attagraph software (Attagene).

Chain of Nuclear receptor subfamily 1 group I member 2 (Homo sapiens) (O75469 whole entry, looked up): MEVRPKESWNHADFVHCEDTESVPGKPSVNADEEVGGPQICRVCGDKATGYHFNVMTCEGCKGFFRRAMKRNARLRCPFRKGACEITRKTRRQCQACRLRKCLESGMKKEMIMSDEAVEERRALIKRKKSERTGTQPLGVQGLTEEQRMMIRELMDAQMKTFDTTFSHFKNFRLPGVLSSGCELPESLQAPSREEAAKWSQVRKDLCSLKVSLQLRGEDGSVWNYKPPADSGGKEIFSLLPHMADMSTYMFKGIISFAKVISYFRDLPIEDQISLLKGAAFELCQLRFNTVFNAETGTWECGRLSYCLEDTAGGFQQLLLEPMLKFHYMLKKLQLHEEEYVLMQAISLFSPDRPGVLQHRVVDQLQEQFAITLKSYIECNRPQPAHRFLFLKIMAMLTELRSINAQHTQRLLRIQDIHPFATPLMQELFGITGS

SMILES | AC50 | outcome
BrCc1cccc(Oc2ccccc2)c1 | 43.3 µM (active) | 
Cc1ccc(-c2ccccc2)cc1 |  | inactive
CCCCC1(COC(=O)CCC(=O)O)C(=O)N(c2ccccc2)N(c2ccccc2)C1=O | 28 µM (active) | 
CC(Oc1cc(Cl)ccc1Cl)C(=O)O (stereo not given) |  | inactive
CN(C)c1cccc(O)c1 | 5.57 µM (active) | 
CCC1CCCCC1 |  | inactive
CCCCN(CCCC)C(=O)N(CCCC)CCCC | 0.445 µM (active) | 
O=C(CC(=O)c1ccccc1)c1ccccc1 | 28.2 µM (active) | 
CCCSc1ccc2nc(NC(=O)OC)[nH]c2c1 |  | inactive
CCCCOC(=O)CCCCCCCC(=O)OCCCC |  | inactive
CC[N+](C)(CC)CC |  | inactive
O=C1CCCC=CCCCCCCCCCC1 | 10.3 µM (active) | 
CCCCCCC(=O)c1ccccc1 | 59.2 µM (active) | 
COC(C)(C)CC(C)=O |  | inactive
CC(=O)O[C@H]1C[C@@H]2CC[C@@]1(C)C2(C)C |  | inactive
CC(C)CCOC(=O)c1ccccc1 |  | inactive
CC1C2CC(CC2C2CCCC(O)C2)C1(C)C (stereo not given) | 14.3 µM (active) | 
CC(=O)O[C@@H]1C[C@@H]2CC[C@@]1(C)C2(C)C |  | inactive
C#CC(C)(O)CC(C)C (stereo not given) |  | inactive
C1CCOC1 |  | inactive

SMILES | AC50 | outcome
CN(C)C(=S)SC(=S)N(C)C |  | inactive
CCOC(=O)COC(=O)c1cc(Oc2ccc(C(F)(F)F)cc2Cl)ccc1[N+](=O)[O-] | 22.2 µM (active) | 
CC(=O)CC(=O)Nc1ccc(C)cc1C |  | inactive
CC=Cc1ccc(OC)c(OC)c1 | 27.6 µM (active) | 
CCCCC(CC)COC(C)=O (stereo not given) |  | inactive
CC(C)c1ccccc1O |  | inactive
COC(=O)c1ccc(C)cc1C1=NC(C)(C(C)C)C(=O)N1 (stereo not given) (tested in a mixture with another compound) |  | inactive
CC/C=C\CCOC(=O)CC |  | inactive
C=CC(=O)OCCCC |  | inactive
C=Cc1ccncc1 |  | inactive
C=C[Si]1(C)O[Si](C)(C=C)O[Si](C)(C=C)O[Si](C)(C=C)O1 (stereo not given) | 4.48 µM (active) | 
CS(=O)(=O)c1ccc(C2=C(c3ccccc3)C(=O)OC2)cc1 |  | inactive
C#CC(C)N(C)C(=O)Nc1ccc(Cl)cc1 (stereo not given) |  | inactive
Cc1c(Cl)cccc1[N+](=O)[O-] |  | inactive
CCC(C)c1cc([N+](=O)[O-])cc([N+](=O)[O-])c1OC(=O)OC(C)C (stereo not given) | 1.58 µM (active) | 
C=C1CC[C@H](O)C/C1=C/C=C1\CCC[C@]2(C)[C@@H]([C@H](C)/C=C/[C@H](C)C(C)C)CC[C@@H]12 | 3.81 µM (active) | 
C=C(C)[C@H]1CC=C(C)C(=O)C1 |  | inactive
CC(C)(C)OC(=O)c1ccc(O)cc1 |  | inactive
CCCCCCCCN1CCCC1=O | 7.53 µM (active) | 
CC/C=C\CC/C=C/CO |  | inactive
